# Measured values from PubChem BioAssay AID1030 (National Center for Advancing Translational Sciences (NCATS), 2008).
# About 16,000 (7.3%) of roughly 220,000 compounds were called active. About 25% were inconclusive and are not listed. Many of the other results were omitted from the sample, so actives are more common in it than they were. Values without a mark were called inactive. The call rests on the fitted dose curve; in most records, active means well fitted inhibition curve with a large enough effect (not every such curve was filed as active); inconclusive means small, poorly fitted or top-dose-only effect, or another doubt; inactive means no such curve, though single readings can be large or run the other way.
# Molecular target: Aldehyde dehydrogenase 1A1 (Homo sapiens) (UniProt P00352)
# Test: qHTS Assay for Inhibitors of Aldehyde Dehydrogenase 1 (ALDH1A1);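 on activity, negative = inhibition: plate controls were no enzyme wells and a reference inhibitor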
# Conditions: Purified ALDH1A1, NADH fluorescence, propionaldehyde substrate; series mostly up to 75.3 µM; activity, negative = inhibition: at the top concentration
# Potency means the concentration at half of the fitted maximal effect.
# Aldehyde dehydrogenase 1A1 (Homo sapiens), sequence (P00352 whole entry, looked up): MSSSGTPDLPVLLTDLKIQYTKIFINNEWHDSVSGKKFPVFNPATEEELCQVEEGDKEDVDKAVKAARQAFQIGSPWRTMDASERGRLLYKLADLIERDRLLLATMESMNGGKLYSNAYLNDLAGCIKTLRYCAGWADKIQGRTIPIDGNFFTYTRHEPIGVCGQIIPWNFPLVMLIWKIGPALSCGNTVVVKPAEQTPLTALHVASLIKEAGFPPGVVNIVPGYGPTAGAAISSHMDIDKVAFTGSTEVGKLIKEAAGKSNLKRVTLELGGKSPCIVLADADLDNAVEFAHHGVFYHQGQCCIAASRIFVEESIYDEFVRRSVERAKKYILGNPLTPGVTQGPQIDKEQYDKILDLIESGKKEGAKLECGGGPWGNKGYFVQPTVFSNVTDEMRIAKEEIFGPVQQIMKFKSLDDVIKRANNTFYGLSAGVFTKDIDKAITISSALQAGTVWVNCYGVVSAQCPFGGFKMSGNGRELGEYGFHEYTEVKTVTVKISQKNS
Structure (SMILES),"activity, negative = inhibition",Potency
c1ccc(Cc2cc[n+](Cc3ccccc3)cc2)cc1,-6.45%,
CC1Cc2ccccc2N1C1=CC(=O)CC(C)(C)C1 (configuration not stated),-16.2%,
CCOC(=O)c1ccc(-c2ccc(C(=O)Nc3cccnc3)o2)cc1,,22.4 µM (active)
CCc1ccc(Nc2nnc(SCC(=O)c3ccc4c(c3)NC(=O)CO4)s2)cc1,,3.55 µM (active)
CCc1ccc(NC(=O)C(=O)N/N=C(\C)CC(=O)NCCOC)cc1,-6.85%,
CSc1nc(-c2ccco2)nn1C(=O)CCc1ccccc1,8.56%,
O=C(Nc1cccc(CCc2ccccn2)c1)c1ccc(Cl)cc1,-0.24%,
Cc1cccc(NC(=O)CSc2nc3c(c(=O)[nH]2)CCCC3)c1C,-4.24%,
CCCOC(=O)c1[nH]c2c(c1C)C(=O)CC(c1cc(OC)c(OC)c(OC)c1)C2 (configuration not stated),,0.355 µM (active)
CCOC(=O)c1sc(NC(=O)COc2ncnc3ccccc23)c(C(=O)OCC)c1C,-16.3%,
COCCCNC(=O)/C=C/c1ccc(OCc2c(F)cccc2Cl)cc1,-5.86%,
CCOC(=O)CSc1nnc(-c2ccc([N+](=O)[O-])cc2)o1,-13.6%,
Cc1nnc(SCC2=C(C(=O)O)N3C(=O)C(NC(=O)Cn4nc(C)c(Cl)c4C)C3SC2)s1 (configuration not stated),3.56%,
COc1ccc(NS(=O)(=O)c2cc(NC(=O)C3CCCCC3)ccc2N2CCOCC2)cc1,,2.51 µM (active)
CN(C)c1nnnn1-c1ccc(Cl)cc1,8.16%,
Cc1ccc(Cl)c(NC(=O)CN2CCN(C=O)CC2)c1,6.92%,
O=C(c1ccc(F)cc1)N1CCC(n2nnc3ccccc32)CC1,-4.1%,
CCC(=O)N1CCC(C(N)=O)(N2CCCCC2)CC1,4.55%,
CCN(CCCNC(=O)CCn1c(=O)[nH]c2ccsc2c1=O)c1ccccc1,-8.83%,
CCCNCc1cc(OCC)c(OCC(=O)Nc2ccccc2)cc1Br,0.675%,
Cc1ccc(C(=O)COC(=O)CCCC(=O)NC2CCCCC2)cc1[N+](=O)[O-],-7.14%,
CCOC(=O)c1csc(NC(=O)Nc2cccc(OC)c2)n1,-7.94%,

Structure (SMILES),"activity, negative = inhibition",Potency
CCOc1ccc(N2C(=O)CN(c3cccc4ccccc34)C2=S)cc1,1.45%,
CCOC(=O)c1c(-c2ccccc2)csc1NC(=S)NC(=O)c1ccccc1,-3.67%,
Cc1nccc(-c2ccc(-n3c(C)ccc3C)cc2)n1,-3.39%,
O=C(Nc1cccc(OCC(=O)N2CCOCC2)c1)C1CCCCC1,4.85%,
CCn1c(SCC(=O)N(C)C2CCS(=O)(=O)C2)nnc1-c1cccs1 (configuration not stated),-6.37%,
Cc1ccc(-c2noc(CSc3nnc(-c4ccccc4)n3C)n2)cc1,-1.16%,
COCCNC(=S)c1ccc(OC)cc1,,20 µM (active)
Cc1nn(C)c(Oc2ccccc2)c1[N+](=O)[O-],3.36%,
Fc1cc(Br)ccc1NC(=S)Nc1cccnc1,4.56%,
COCCCN1C(=O)C(=O)/C(=C(/O)c2ccc3c(c2)CC(C)O3)C1c1cccnc1 (configuration not stated),,39.8 µM (active)
CCN1C(=O)N[C@@H](c2ccccc2)C(C(=O)OC)=C1C,17.9% [at 13.5 µM],
CC1CCCN(CC(O)COc2ccc3c(c2)OCO3)C1 (configuration not stated),-0.13%,
Cc1ccc(S(=O)(=O)NCCSC(C)(C)C)cc1,,17.8 µM (active)
O=C(Cn1nnc2ccccc2c1=O)NCc1ccc(Cl)cc1,0.87%,
O=C(NNC(=S)Nc1ccccc1)c1cccc(S(=O)(=O)N2CCOCC2)c1,,28.2 µM (active)
Cc1cccc(OCC(=O)NC(=S)Nc2ccccc2N2CCOCC2)c1,-11.4%,
COc1ccccc1-c1nnc(NC(=O)c2cccc(N3C(=O)CCC3=O)c2)o1,-5.89%,
Nc1ccc(S(=O)(=O)Nc2nccc(/C=C/c3ccc(Br)s3)n2)cc1,-11.9%,
Cc1cccc(NC(=O)CN2C(=O)c3ccccc3C2=O)c1C,11.6%,
COc1cccc(NC(=S)N(CCc2c(C)[nH]c3ccccc23)Cc2ccco2)c1,-1.92%,
O=C(CC(NS(=O)(=O)c1ccc(Cl)cc1)c1ccco1)NC1CCCC1 (configuration not stated),6.1%,
CCCCNC(=O)CSc1nc2ccc(NC(=O)CSc3nnc(N)s3)cc2s1,,20 µM (active)

Structure (SMILES),"activity, negative = inhibition",Potency
CCOC(=O)c1cc2ccccc2nc1C,5.37%,
Cc1ccc(OC(=O)c2cc3ccccc3o2)cc1,-11%,
C/C(=N\NC(=O)c1nc(C)cc(C)n1)c1ccccc1,1.36%,
C=CCSC1=C(C#N)C(c2cc(Br)c(O)c(OC)c2)CC(=O)N1 (configuration not stated),,25.1 µM (active)
O=c1cc(N2CCCCC2)c(-c2ccccc2)nn1Cc1cccc(F)c1,-6.56%,
Cc1ccc(CSCC(N)C(=O)O)cc1 (configuration not stated),,31.6 µM (active)
Cn1c(-c2ccc(F)cc2)cnc1SCC(=O)NNC(=O)Cc1ccccc1,0.789%,
N#CCCN1CCN(S(=O)(=O)c2ccc(S(=O)(=O)NC3CC3)cc2)CC1,6.11%,
COc1ccc(F)cc1C(=O)C1CCCN(C(=O)CCc2ccccn2)C1 (configuration not stated),-4.22%,
COc1cc(CNCCN(C)C)ccc1OCc1c(F)cccc1Cl,1.84%,
Cc1ccc(-c2csc(-c3cc(C)on3)n2)cc1,2.55%,
COC(=O)C1=C(C(=O)OC)[C@@H]2Nc3ccccc3[C@@]23C[C@@H](C(=O)OC)N(S(=O)(=O)c2ccc([N+](=O)[O-])cc2)C3=N1,-1.68% [at 13.5 µM],
NNC(=O)C1CCCn2c1nc1sc3c(c1c2=O)CCCC3 (configuration not stated),,12.6 µM (active)
COc1ccc(NC(=O)COc2ccc(C(=O)OCC(=O)N(C)C3CCS(=O)(=O)C3)cc2OC)cc1 (configuration not stated),-5.23%,
O=C(CN1CCOCC1)Nc1c(Cl)cc(Cl)cc1Cl,9.81%,
CCOC(=O)CSc1nc2c(sc(=S)n2CCc2ccccc2)c(=O)n1Cc1ccco1,,31.6 µM (active)
COc1ccc(Cl)cc1N(CC(=O)N1CCCCC1)S(C)(=O)=O,-4.02%,
O=C(CN1C(=O)/C(=C\c2ccc(C(F)(F)F)cc2)Sc2ccccc21)NCc1ccco1,-6.97%,
O=c1cc(-c2ccccc2)nc(N2CCCCC2)[nH]1,-8.51%,
Cc1cc(F)ccc1S(=O)(=O)Nc1ncnc2scc(-c3ccc(F)cc3)c12,5.01%,
COc1cc(/C=N/O)cc(Br)c1OS(=O)(=O)c1ccc(C)cc1,,1.58 µM (active)
CN(C)c1ccc(/C=C/C(=O)c2ccc(C(C)(C)C)cc2)cc1[N+](=O)[O-],-0.256%,

Structure (SMILES),"activity, negative = inhibition",Potency
COc1ccc(/C=C/NC(=O)c2ccc(OC)cc2)cc1,,2.82 µM (active)
CC(C)[C@@H]1NC(=O)[C@H](Cc2ccccc2)NC(=O)[C@@H](CC(=O)O)NC(=O)CNC(=O)[C@H](CCCNC(=N)N)NC1=O,7.85%,
N#Cc1c(C(F)(F)F)cc(-c2ccc(Cl)cc2)nc1SCC(=O)O,16%,
CN(C)CC(C)(C)CNC(=O)c1cc(Br)cc(Br)c1O,-13.5%,
CC(C)c1nccn1S(=O)(=O)c1cc([N+](=O)[O-])ccc1Cl,2.6%,
Cc1ccc(S(=O)(=O)N(C)C)cc1NC(=O)COC(=O)c1c(C)noc1C,10.9%,
Cc1ccsc1/C=N/n1c(=S)[nH]nc(C)c1=O,-0.343%,
O=C1/C(=C\c2ccsc2)NC(=S)N1c1ccccc1,,28.2 µM (active)
CCC(C(=O)Nc1ccc2c(c1)OCCO2)c1ccccc1 (configuration not stated),-4.94%,
Nc1ccc(C(=O)OCC(=O)NC2CCS(=O)(=O)C2)cc1[N+](=O)[O-] (configuration not stated),-0.662%,
Cc1c(Br)c([N+](=O)[O-])nn1CC(=O)N1CCN(Cc2ccccc2)CC1,-11.6%,
CCOC(=O)CNC(=O)CSc1nnnn1-c1cc(C)ccc1C,,7.08 µM (active)
CCn1c(C(C)C)n[nH]c1=S,6.31%,
COc1ccccc1N1CCN(C(=O)CN(Cc2ccc(Cl)cc2)S(C)(=O)=O)CC1,3.38%,
Cc1cc(C)c(OCCN2CC(C)OC(C)C2)c(Br)c1 (configuration not stated),-12.9%,
CN(/C(=N/S(=O)(=O)c1cccs1)c1ccccc1)c1ccc(O)cc1,-1.07%,
CCCCNC(=O)c1ccc(-n2c(=S)[nH]c3ccccc3c2=O)cc1,9.14%,
COc1cc(NC(=O)c2cccnc2SC)cc(OC)c1,6.07%,
O=C(CSc1nnc2scc(-c3ccc(F)cc3)n12)NCc1ccco1,-5.13%,
COc1ccc(C2=NN(c3nc4ccccc4s3)C(=O)C2)cc1,4.17%,
CCOc1ccc(N2C(=O)/C(=C/c3ccc(C)o3)N(C)C2=S)cc1,,7.94 µM (active)
COc1cc(OC)c(C2=NOC(C(=O)Nc3c(C)n(C)n(-c4ccccc4)c3=O)C2)cc1Cl (configuration not stated),5.57%,

Structure (SMILES),"activity, negative = inhibition",Potency
CCNC(=O)COC(=O)/C=C/c1c(C)nn(Cc2cccc(OC)c2)c1Cl,-14.4%,
CCOc1ccc(C(=O)NC(=S)Nc2ccc(NC(=O)C(C)C)cc2)cc1[N+](=O)[O-],0.53%,
Clc1ccc(CN2CCN(/N=C/c3cccnc3)CC2)cc1,5.02%,
COc1ccc(C(CCNCc2ccccc2F)c2ccc(F)cc2)cc1 (configuration not stated),-5.1%,
CN(C)S(=O)(=O)c1ccc(NC(=O)N2CCOCC2)cc1,7.69%,
O=C(CCn1c(SCC(=O)c2ccccc2)nc2ccccc2c1=O)NCc1ccc(F)cc1,11.8%,
CCSC1=C(C#N)C(=O)n2c1cc1c2CCCC1,,4.47 µM (active)
CCn1c2ccccc2c2cc(NC(=O)CNC)ccc21,,25.1 µM (active)
Cc1cc(C(=O)NNC(=O)c2cccc(S(=O)(=O)N3CCOCC3)c2)c2ccccc2n1,4.23%,
COc1ccccc1NC(=O)C1=C(C)NC(=O)NC1c1ccc(C)s1 (configuration not stated),0.535%,
CC(C)(O)C#Cc1ncc(C(F)(F)F)cc1Cl,8.76%,
CC(C)N(C)C(=O)CCc1nnc(CCc2c[nH]c3ccccc23)o1,4.17%,
CN(C)/C=C(/C(=O)c1ccc(F)cc1)S(=O)(=O)c1ccc(F)cc1,-0.904%,
COC(=O)CCCC1=CC2=CC(=O)C(C)(OC(=O)c3cccs3)C(=O)C2=CN1CC(C)C (configuration not stated),-2.57% [at 13.5 µM],
CCCNC(=S)N1CCCC(c2nc3ccccc3[nH]2)C1 (configuration not stated),9.56%,
CCC(C)(C)NC(=O)C1c2ccccc2Oc2ccccc21,-1.36%,
Cc1cccc(NC(=O)c2ccc3nsnc3c2)c1C,-4.39%,
O=C(C1CCCO1)N(c1ccc(F)cc1)C1C=CS(=O)(=O)C1 (configuration not stated),15.7%,
COc1ccc(NC(=O)CSc2nc(C)cs2)cc1,3.7%,
